Measured values: PubChem BioAssay (NCATS)
“And” between values parts separate entries of the source, which are not always exact repeats. Equal entries are not always repeated. Inconclusive results are not listed. More than one record can exist for a structure, and the calls need not agree. The source made the active and inactive calls. Calls come from the whole dose curve; as a rule, active = well fitted curve in the direction sought with a large enough effect; inconclusive = small, poorly fitted or top-dose-only effect, or another doubt; inactive = no such curve, though single readings can be large; an effect the other way counts as inactive or inconclusive.

Key:
[1] = Viability qHTS for spleen associated tyrosine kinase inhibitor (SYKi) naive MV4-11 cells (AID 1963823); note: nearly all actives have a fitted effect of over 40% in size
Summary of the method: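 Compounds were dispensed acoustically onto plates, MV4-11 cells (SYKi-naive) added at 500 per well, and plates incubated 72 hr at 37 C. CellTiter-Glo was added and luminescence measured after 10 min.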

[2] = Viability qHTS for spleen associated tyrosine kinase inhibitor (SYKi) drug resistant MV4-11 cells (AID 1963824); note: nearly all actives have a fitted effect of over 35% in size
Summary of the method: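 SYK-inhibitor-resistant MV4-11 AML cells were seeded at 500 per well onto compound and cultured 72 hours (37 °C, 5% CO2). CellTiter-Glo was then added, and after 10 min at room temperature, luminescence gave viability.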

[3] = Cellular viability qHTS for adrenocortical cancer (ACC) cell line SW-13 (AID 1963989); settings: SW-13 ACC cells viability, CellTiter-Glo, 48 h; activity (max response): stronger effect = lower value; note: nearly all actives have a fitted effect of over 65% in size;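 for activity (max response): cells grown in serum-free medium with ITS supplement; % is set by controls: 0 for no effect and ±100 for the full control effect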
Summary of the method: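 IC50 and maximal-response values come from four-parameter logistic fits of titration data. SW-13 cells in serum-free medium received compounds (up to 46 uM final) for 48 h before CellTiter-Glo luminescence.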

[4] = Cellular viability qHTS for adrenocortical cancer (ACC) cell line NCI-H295R (AID 1963990); note: nearly all actives have a fitted effect of over 60% in size
Summary of the method: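 Adrenocortical carcinoma cells, suspended at 300 000 cells/mL in serum-free DMEM plus ITS, rested overnight before pin transfer of compound. After two days' incubation, ATP-dependent luminescence was recorded and curve-fitted.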
Potency is the fitted concentration of half-maximal effect.

CCOC(=O)C1=C(C)NC(C)=C(C(=O)OCC)C1c1ccccc1/C=C/C(=O)OC(C)(C)C
active: Potency [1] 9.44 µM | Potency [2] 4.73 µM | Potency [3] 16.4 µM | Potency [4] 6.51 µM

CC(C)c1c(C(=O)Nc2ccccc2)c(-c2ccccc2)c(-c2ccc(F)cc2)n1CC[C@@H](O)C[C@@H](O)CC(=O)O
active: Potency [1] 2.99 µM and 1.93 µM and 1.82 µM | Potency [2] 2.11 µM and 1.09 µM and 910 nM
inactive: activity (max response) [3] -20.9% and -15.4% | Potency [4]

CC(=O)Nc1ccc(OCCOCCOc2ccc(NC(C)=O)cc2)cc1
inactive: Potency [1] | Potency [2] | activity (max response) [3] -7.42% | Potency [4]

N=C1CCCN1Cc1[nH]c(=O)[nH]c(=O)c1Cl
inactive: Potency [1] | Potency [2] | activity (max response) [3] -17.6% | Potency [4]

O=C(NCCCNC(=O)c1ccc[nH]c1=O)c1cc(-c2ccccc2)on1
active: Potency [1] 4.68 µM | Potency [2] 4.68 µM | Potency [3] 22.4 µM | Potency [4] 15.8 µM

O=S(=O)(O)c1cc(I)c(O)c2ncccc12
active: Potency [1] 0.015 µM
inactive: Potency [2] | activity (max response) [3] 0.547% | Potency [4]

Cc1cc(O[C@@H](CCC(F)(F)F)c2ccc(C(=O)NCCC(=O)O)cc2)cc(C)c1-c1ccc(C(C)(C)C)cc1
active: Potency [1] 13.2 µM | Potency [2] 9.34 µM | Potency [3] 25.1 µM | Potency [4] 22.4 µM

NC(=O)C1(N2CCCCC2)CCN(CCCC(=O)c2ccc(F)cc2)CC1
inactive: Potency [1] | Potency [2] | activity (max response) [3] 1.85% | Potency [4]

CC[C@@H](C)Nc1cc(C(=O)NC2CC3CC[C@@H](C2)N3c2ccc(C(=O)C3CC3)cn2)c(C)cc1C(N)=O (stereo partly drawn)
active: Potency [1] 0.013 µM | Potency [2] 0.0259 µM | Potency [3] 0.178 µM | Potency [4] 0.355 µM

O=C(O)C(=O)Nc1cccc(-c2nn[nH]n2)c1
inactive: Potency [1] | Potency [2] | activity (max response) [3] 14.5% and 11% | Potency [4]

C[C@]12CC[C@@H]3c4ccc(O)cc4C[C@@H](CCCCCCCCCS(=O)CCCC(F)(F)C(F)(F)F)[C@H]3[C@@H]1CC[C@@H]2O (stereo partly drawn)
inactive: Potency [1] | Potency [2] | activity (max response) [3] -10.5% | Potency [4]

CN(C)CCCOc1nn(Cc2ccccc2)c2ccccc12
inactive and 13 µM (active): Potency [2]
active: Potency [3] 11.6 µM | Potency [4] 14.6 µM
inactive: Potency [1]

CN=C(NC#N)NCCSCc1csc(N=C(N)N)n1
inactive: Potency [1] | Potency [2] | activity (max response) [3] 7.67% | Potency [4]

CC(=O)[C@]1(N)Cc2c(O)c3c(c(O)c2[C@@H](O[C@H]2C[C@H](O)[C@H](O)CO2)C1)C(=O)c1ccccc1C3=O
active: Potency [1] 5.9 µM | Potency [2] 4.68 µM
inactive: activity (max response) [3] -6.73% | Potency [4]

Oc1cc(O)cc(/C=C/c2ccc(O)c(O)c2)c1
active: Potency [1] 5.9 µM and 5.17 µM | Potency [2] 5.9 µM and 2.59 µM
inactive: activity (max response) [3] -23.2% | Potency [4]

O=C(Nc1cc(Oc2cc(F)c(NC(=O)C3(C(=O)Nc4ccc(F)cc4)CC3)cc2F)ccn1)C1CC1
inactive: activity (max response) [3] -9.83% | Potency [4]
active: Potency [1] 23.1 nM and 59 nM | Potency [2] 25.9 nM and 66.1 nM

O=C(CCl)Nc1cccc(NC2=NS(=O)(=O)c3ccccc32)c1
active: Potency [1] 2.63 µM | Potency [2] 2.63 µM | Potency [3] 8.91 µM | Potency [4] 3.16 µM

C[C@H]1C[C@H]2[C@@H]3CCC4=CC(=O)C=C[C@]4(C)[C@H]3C(=O)C[C@]2(C)[C@@]1(O)C(=O)CO
inactive: Potency [1] | Potency [2] | activity (max response) [3] -6.73% | Potency [4]

Nc1nc(N)c(-c2ccccc2)s1
inactive: Potency [1] | Potency [2] | activity (max response) [3] 6.99% | Potency [4]

Cc1cccc(C)c1NC(=O)c1ccc(N)cc1
inactive: Potency [1] | Potency [2] | activity (max response) [3] 6.32% | Potency [4]

C[C@]12C[C@H](O)[C@H]3[C@@H](CCC4=CC(=O)CC[C@@]43C)[C@@H]1CC[C@@H]2C(=O)CO
inactive: Potency [1] | Potency [2] | activity (max response) [3] 4.71% | Potency [4]

OC[C@H]1O[C@@H](S[C@@H]2O[C@H](CO)[C@H](O)[C@H](n3cc(-c4cccc(F)c4)nn3)[C@H]2O)[C@H](O)[C@@H](n2cc(-c3cccc(F)c3)nn2)[C@H]1O
inactive: Potency [1] | Potency [2] | activity (max response) [3] 11.8% | Potency [4]
